Inconclusive results are not listed. A call without a number means that no potency is given here. Active and inactive are the calls of the source. The call rests on the fitted dose curve; in most records, active means well fitted inhibition curve with a large enough effect; inconclusive means small, poorly fitted or top-dose-only effect; inactive means flat fitted curve, though single readings scatter.
biological target: Glutathione peroxidase 1 (Homo sapiens) (UniProt P07203); experiment: Primary qHTS Assay for Inhibitors of Recombinant Selenoprotein Glutathione Peroxidase 1 (GPX1) (AID 1845191); conditions: recombinant GPX1, GR-coupled NADPH fluorescence, 15 min; series mostly up to 27.7 µM; further: nearly all actives have a fitted effect of over 65% in size
Sequence (P07203 whole entry, looked up): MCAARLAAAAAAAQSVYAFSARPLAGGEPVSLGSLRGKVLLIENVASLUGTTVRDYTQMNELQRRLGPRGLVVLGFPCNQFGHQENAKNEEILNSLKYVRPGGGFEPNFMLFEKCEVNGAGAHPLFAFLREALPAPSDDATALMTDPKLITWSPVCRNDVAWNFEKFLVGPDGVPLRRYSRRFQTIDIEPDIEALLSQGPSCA
In short: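 10 nM GPX1 + cpd, 30 min RT; start w/ 1 mM GSH, 0.5 mM cumene hydroperoxide, 0.5 mM NADPH, 100 nM GR, 0.01% BSA; buffer 50 mM Tris-HCl pH 7.5, 2 mM EDTA, 150 mM NaCl; Fl 340/450, 0 & 15 min.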

SMILES | Potency
COC(=O)C(CC1CCCC1)c1ccc(S(C)(=O)=O)cc1 (stereo unspecified) | inactive
CC(C)/C=C1/NC(=O)C(C(C)C)n2c1nc1c(O)cccc1c2=O (stereo unspecified) | inactive
O=C(O)/C=C/c1ccc(O[C@@H]2O[C@H](CO)[C@@H](O)[C@H](O)[C@H]2O)cc1 | inactive
CC1CCCCCCCc2cc(O)cc(O)c2C(=O)O1 (stereo unspecified) | inactive
CSC(=O)OCC1=C[C@@H]2OC(=O)C3=CO[C@@H](O[C@@H]4O[C@H](CO)[C@@H](O)[C@H](O)[C@H]4O)[C@H]1[C@@H]32 | inactive
C=C1C[C@]23C[C@H]1CC[C@H]2[C@]1(C)CC[C@H](O)[C@@](C)(C(=O)O)[C@H]1[C@@H]3C(=O)O | inactive
C[C@@H]1O[C@@H](O[C@H]2[C@H](OC(=O)[C@]34CCC(C)(C)C[C@H]3C3=CCC5[C@@]6(C)CC[C@H](O[C@@H]7O[C@H](CO[C@@H]8OC[C@H](O)[C@H](O)[C@H]8O[C@@H]8OC[C@@H](O)[C@H](O)[C@H]8O)[C@@H](O)[C@H](O)[C@H]7O)C(C)(C)C6CC[C@@]5(C)[C@]3(C)C[C@H]4O)O[C@H](CO)[C@@H](O)[C@@H]2O)[C@H](O[C@@H]2O[C@H](CO)[C@@H](O)[C@H](O)[C@H]2O)[C@H](O)[C@H]1O[C@@H]1OC[C@@H](O)[C@H](O[C@@H]2OC[C@@H](O)[C@H](O)[C@H]2O)[C@H]1O (stereo partly specified) | inactive
CC(C)=CCC[C@](C)(O[C@@H]1O[C@H](CO)[C@@H](O)[C@H](O)[C@H]1O)[C@H]1CC[C@]2(C)[C@@H]1[C@H](O)CC1[C@@]3(C)CC[C@H](O)C(C)(C)C3[C@@H](O[C@@H]3O[C@H](CO)[C@@H](O)[C@H](O)[C@H]3O[C@@H]3O[C@@H](C)[C@H](O)[C@@H](O)[C@H]3O)C[C@]12C (stereo partly specified) | inactive
CC(C)(O)/C=C/C(=O)[C@](C)(O)[C@H]1[C@H](O)C[C@@]2(C)[C@@H]3CC=C4[C@@H](C=C(O[C@@H]5O[C@H](CO)[C@@H](O)[C@H](O)[C@H]5O)C(=O)C4(C)C)[C@]3(C)C(=O)C[C@]12C | inactive
C[C@H]1CCN2C[C@]34C[C@@]5(C(=O)Nc6c5ccc5c6OC=CC(C)(C)O5)C(C)(C)C3C[C@]12C(=O)N4C (stereo partly specified) | inactive
O=C(/C=C/c1ccc(O)c(O)c1)O[C@@H]1[C@@H](O)[C@H](OC2CCCCC2O)O[C@H](CO)[C@H]1O (stereo partly specified) | inactive
COc1cc(/C=C/C(=O)O[C@@H]2O[C@H](CO)[C@@H](O)[C@H](O)[C@H]2O)ccc1O | inactive
CC(=O)/C=C/C1(O)C(C)CC(O[C@@H]2O[C@H](CO)[C@@H](O)[C@H](O)[C@H]2O)CC1(C)C (stereo partly specified) | inactive
CC(=O)OC1CC2C(C)(C)C(=O)C=CC2(C)C2CC(=O)C3=C(CCC3C3=CC(O)OC3=O)C12C (stereo unspecified) | inactive
C=C(CCO)C(=O)OCC1OCC(OC(=O)C(=C)CCO[C@@H]2O[C@H](COC(=O)C(=C)CCO[C@@H]3O[C@H](CO)[C@@H](O)[C@H](O)[C@H]3O)[C@@H](O)[C@H](O)[C@H]2O)C(O)C1O (stereo partly specified) | inactive
CCC1OC(=O)C(C)CC(C)C(=O)/C(C)=C/C(C)C(=O)/C=C/C1(C)O (stereo unspecified) | inactive
CC(C)C1(O)C=C2C(=O)CC3C(C)(C(=O)O)CCCC3(C)C2CC1 (stereo unspecified) | inactive
CC(NC(=O)c1ccccc1N)C(=O)O (stereo unspecified) | inactive
CC(=O)/C=C/[C@H]1[C@](C)(O)[C@@H](O)[C@H](O)C2C(C)(C)CCC[C@@]21C (stereo partly specified) | inactive
CO[C@@H]1[C@]2(O)C(=O)N3/C=C\C(C)(C)c4[nH]c5ccccc5c4/C=C\3C(=O)N2[C@]23[C@H](CO)C(C)(C)N2c2ccccc2[C@]13O | inactive
CC(=O)NC1C(OC2CCC3(C)C(CCC4(C)C3CC=C3C5CC(C)(C)CCC5(C(=O)O)C(O)CC34C)C2(C)C)OC(CO)C(O)C1O (stereo unspecified) | inactive
COC(=O)C(CC1(OC(=O)C(C)C)c2ccccc2N2C(=O)C(C)(C)N(O)C21)n1cnc2ccccc2c1=O (stereo unspecified) | inactive
OC[C@H]1O[C@@H](OCc2ccccc2)[C@H](O)[C@@H](O)[C@@H]1O | inactive
COc1cc(/C=C/C(=O)O)ccc1O[C@@H]1O[C@H](CO)[C@@H](O)[C@H](O)[C@H]1O[C@@H]1OC[C@](O)(CO)[C@H]1O | inactive
CC(=O)OC1(C)CC(O)C2(O)C=COC(OC3OC(CO)C(O)C(O)C3O)C12 (stereo unspecified) | inactive
C[C@@H]1O[C@@H](O[C@H]2[C@H](Oc3cc(O)c(C(=O)CCc4ccc(O)cc4)c(O)c3)O[C@H](CO)[C@@H](O)[C@@H]2O)[C@H](O)[C@H](O)[C@H]1O | inactive

— PubChem BioAssay (NCATS)
